# According to PubChem BioAssay (NCATS):
# Inconclusive results are not listed. Calls of active or inactive are those of the source. Calls come from the whole dose curve; as a rule, active = well fitted inhibition curve with a large enough effect; inconclusive = small, poorly fitted or top-dose-only effect; inactive = no such curve, though single readings can be large or run the other way.
# Molecular target: Retinal dehydrogenase 2 (Homo sapiens) (UniProt O94788)
# Test: qHTS for Inhibitors of the Aldehyde Dehydrogenase Family (ALDH1A2) Confirmation screens (AID 2061314); note: nearly all actives have a fitted effect of over 65% in size
# Details: ALDH1A2 enzyme inhibition qHTS confirmation; series mostly up to 45.9 µM
# Potency is the fitted concentration of half-maximal effect.
row,SMILES,Potency
1,COc1cc2ncnc(N(C)Cc3csc(C)n3)c2cc1-c1ccc2c(c1)OCO2,inactive
2,COc1ccc(C2Nc3ccccc3C(=O)N2Cc2ccc(CNC(=O)CO)cc2)cc1COc1ccc(NC(C)=O)cc1 (stereo not given),12.7 µM (active)
3,Cc1ccnc(CC(=S)N2CCN(c3cccc(C(F)(F)F)c3)CC2)c1,12.7 µM (active)
4,O=C(CN1C(=O)N/C(=C\c2cn(-c3cccc(C(=O)O)c3)cn2)C1=O)Nc1ccccc1Cl,inactive
5,Nc1ccccc1OC1=NS(=O)(=O)c2ccccc21,inactive
6,Cc1cc(-c2nnc3n2CCCCC3)c(C)n1-c1ccc(Cl)c(Cl)c1,20.1 µM (active)
7,FC(F)(F)c1ccc(-c2ccc(CNc3nc(-c4ccccc4C(F)(F)F)nc4ccccc34)cc2)cn1,25.2 µM (active)
8,O=[S+]([O-])(Nc1ccc(-c2nc3ccccc3[nH]2)cc1)c1ccc2c(c1)OCO2,15.9 µM (active)
9,Cc1cc(C)nc(NC(=S)N2CC3CN(c4ncc(C(F)(F)F)cc4Cl)CC3C2)c1 (stereo not given),inactive
10,CN(C)CCCNC(=O)c1ccc(-c2cnc3c(O)cccc3c2)cc1,inactive
11,FC(F)Oc1ccc(C2=Nn3c(nnc3-c3ccccc3C(F)(F)F)SC2)cc1OCC1CC1,17.9 µM (active)
12,N#Cc1nc(Nc2ccc3ccccc3c2)nc(NC2CCCC2)n1,22.5 µM (active)
13,O=S(=O)(c1ccccc1)N1CCN(c2nc(-c3ccc(Br)cc3)cs2)CC1,inactive
14,O=C(Nc1cncc(Cc2ccccc2)c1)c1ccc(-c2cccc([N+](=O)[O-])c2)o1,12.7 µM (active)
15,O=C(Nc1nc(-c2ccccc2)cs1)c1ccncc1NS(=O)(=O)c1ccc(Cl)cc1,10.1 µM (active)
